# Results: publication PMC7862700, “An all-to-all approach to the identification of sequence-specific readers for epigenetic DNA modifications on cytosine”
# Tests used:
# Test in all cases: DAPPL (digital affinity profiling via proximity ligation, sequencing); 10 mM Tris-HCl pH 7.5, 50 mM NaCl, 1 mM DTT, 4% glycerol, room temperature, 30 min; GST-TFs on glutathione beads, 16-mer random dsDNA library, 0.1% formaldehyde crosslink after washing; high values mean tight binding
# FLI1 = molecular target: T1, FLI1 (Homo sapiens, UniProt Q01543 1-452); details: protein: recombinant; tags: N-terminal GST; dsDNA, one strand shown
# T1 sequence: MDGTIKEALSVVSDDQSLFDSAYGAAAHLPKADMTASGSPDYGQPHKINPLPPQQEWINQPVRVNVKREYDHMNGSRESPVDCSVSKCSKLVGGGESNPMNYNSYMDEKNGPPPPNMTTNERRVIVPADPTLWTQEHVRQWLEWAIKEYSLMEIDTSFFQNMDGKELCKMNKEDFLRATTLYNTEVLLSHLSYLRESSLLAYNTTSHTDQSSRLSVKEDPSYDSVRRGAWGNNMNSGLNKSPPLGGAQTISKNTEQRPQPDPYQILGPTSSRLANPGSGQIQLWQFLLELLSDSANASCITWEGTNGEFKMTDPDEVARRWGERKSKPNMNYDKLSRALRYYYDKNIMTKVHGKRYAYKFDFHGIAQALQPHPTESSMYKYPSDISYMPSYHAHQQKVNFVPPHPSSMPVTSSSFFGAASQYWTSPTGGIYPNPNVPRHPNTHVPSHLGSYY
# Procedure, shortened: (§1)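 GST fusions of human transcription factors were expressed in yeast and captured with glutathione beads. Once given DNA barcodes and pooled alongside a tag-only sample, they were incubated for 30 min at room temperature with 200 nmole of a random double-stranded 16-mer DNA library in Tris/NaCl/DTT/glycerol buffer, then washed, crosslinked (0.1% formaldehyde), proximity-ligated, PCR-amplified and sequenced on an Illumina NextSeq500. The binding signal of each hexamer is its read frequency for a factor divided by its frequency for the tag-only sample.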
# ELK1 = molecular target: T2, ELK1 (Homo sapiens, UniProt P19419 1-428); details: protein: recombinant; tags: N-terminal GST; dsDNA, one strand shown
# T2 sequence: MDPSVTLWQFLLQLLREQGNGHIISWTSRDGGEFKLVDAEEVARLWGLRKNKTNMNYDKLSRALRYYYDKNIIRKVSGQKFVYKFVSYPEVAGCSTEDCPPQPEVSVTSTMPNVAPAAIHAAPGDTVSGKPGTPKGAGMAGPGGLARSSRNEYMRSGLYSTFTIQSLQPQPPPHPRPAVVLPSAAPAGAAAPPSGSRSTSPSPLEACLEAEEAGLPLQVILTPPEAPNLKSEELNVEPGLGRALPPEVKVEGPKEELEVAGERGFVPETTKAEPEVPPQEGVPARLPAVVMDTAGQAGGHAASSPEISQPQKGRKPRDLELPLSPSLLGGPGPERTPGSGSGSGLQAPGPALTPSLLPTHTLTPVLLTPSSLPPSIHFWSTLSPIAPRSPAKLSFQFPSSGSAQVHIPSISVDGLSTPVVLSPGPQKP
# Procedure, shortened: as §1
# GABPA = molecular target: T3, GABPA (Homo sapiens, UniProt Q06546 1-454); details: protein: recombinant; tags: N-terminal GST; dsDNA, one strand shown
# T3 sequence: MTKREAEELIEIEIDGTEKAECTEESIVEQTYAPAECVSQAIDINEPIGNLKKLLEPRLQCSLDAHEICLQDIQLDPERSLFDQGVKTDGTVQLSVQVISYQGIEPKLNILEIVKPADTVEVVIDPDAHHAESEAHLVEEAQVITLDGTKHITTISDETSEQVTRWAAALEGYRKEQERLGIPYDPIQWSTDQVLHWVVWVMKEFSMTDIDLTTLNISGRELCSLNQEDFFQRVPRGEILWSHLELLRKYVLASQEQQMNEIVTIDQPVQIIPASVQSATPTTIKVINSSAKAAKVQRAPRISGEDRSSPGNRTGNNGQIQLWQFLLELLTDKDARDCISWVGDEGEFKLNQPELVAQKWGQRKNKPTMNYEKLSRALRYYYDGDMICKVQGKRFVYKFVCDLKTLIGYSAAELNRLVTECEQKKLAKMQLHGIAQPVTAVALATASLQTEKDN
# Procedure, shortened: as §1
# ERG = molecular target: T4, ERG (Homo sapiens, UniProt P11308 1-479); details: protein: recombinant; tags: N-terminal GST; dsDNA, one strand shown
# T4 sequence: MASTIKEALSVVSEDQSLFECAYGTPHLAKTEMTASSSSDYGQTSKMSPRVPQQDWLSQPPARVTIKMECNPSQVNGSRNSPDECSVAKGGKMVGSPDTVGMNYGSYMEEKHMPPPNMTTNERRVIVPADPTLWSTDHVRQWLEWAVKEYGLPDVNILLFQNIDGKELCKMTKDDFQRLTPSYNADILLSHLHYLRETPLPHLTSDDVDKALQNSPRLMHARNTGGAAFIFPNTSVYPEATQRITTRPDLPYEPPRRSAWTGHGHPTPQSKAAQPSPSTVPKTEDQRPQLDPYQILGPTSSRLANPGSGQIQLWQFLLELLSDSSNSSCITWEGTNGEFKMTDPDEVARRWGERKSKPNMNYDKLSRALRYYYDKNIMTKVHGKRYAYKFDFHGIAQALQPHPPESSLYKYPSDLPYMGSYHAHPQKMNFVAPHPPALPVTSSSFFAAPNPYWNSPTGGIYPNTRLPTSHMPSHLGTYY
# Procedure, shortened: as §1
# ELF1 = ELF1 (Homo sapiens, UniProt P32519 1-619); details: protein: recombinant; tags: N-terminal GST; dsDNA, one strand shown
# Chain of ELF1 (P32519 whole entry): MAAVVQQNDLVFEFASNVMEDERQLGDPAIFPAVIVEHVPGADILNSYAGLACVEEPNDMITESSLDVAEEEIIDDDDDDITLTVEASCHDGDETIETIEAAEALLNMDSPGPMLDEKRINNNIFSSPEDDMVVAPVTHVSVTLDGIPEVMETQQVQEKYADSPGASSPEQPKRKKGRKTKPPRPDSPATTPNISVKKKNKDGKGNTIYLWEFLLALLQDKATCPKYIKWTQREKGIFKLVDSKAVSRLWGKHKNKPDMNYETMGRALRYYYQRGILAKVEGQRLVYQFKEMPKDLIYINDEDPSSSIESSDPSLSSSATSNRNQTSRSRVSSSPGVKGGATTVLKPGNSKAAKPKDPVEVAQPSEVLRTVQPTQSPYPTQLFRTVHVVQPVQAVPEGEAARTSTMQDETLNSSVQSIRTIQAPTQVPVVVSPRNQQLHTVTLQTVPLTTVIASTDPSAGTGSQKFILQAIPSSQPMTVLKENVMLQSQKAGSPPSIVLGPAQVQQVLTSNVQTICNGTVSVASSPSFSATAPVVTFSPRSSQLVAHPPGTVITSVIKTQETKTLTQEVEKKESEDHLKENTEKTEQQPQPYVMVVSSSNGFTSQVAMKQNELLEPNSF
# Procedure, shortened: as §1
# EHF = molecular target: T5, EHF (Homo sapiens, UniProt Q9NZC4 1-300); details: protein: recombinant; tags: N-terminal GST; dsDNA, one strand shown
# T5 sequence: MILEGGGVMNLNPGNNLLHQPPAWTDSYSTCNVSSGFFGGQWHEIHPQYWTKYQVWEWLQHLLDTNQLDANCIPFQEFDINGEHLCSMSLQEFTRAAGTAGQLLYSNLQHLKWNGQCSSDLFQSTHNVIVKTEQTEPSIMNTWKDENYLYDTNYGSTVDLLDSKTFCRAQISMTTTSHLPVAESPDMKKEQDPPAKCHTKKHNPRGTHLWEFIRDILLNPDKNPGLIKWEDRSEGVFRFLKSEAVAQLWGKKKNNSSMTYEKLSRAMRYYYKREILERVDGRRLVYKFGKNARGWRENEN
# Procedure, shortened: as §1
# SPI1 = SPI1 (Homo sapiens, UniProt P17947 1-270); details: protein: recombinant; tags: N-terminal GST; dsDNA, one strand shown
# Procedure, shortened: as §1
# SPIB = SPIB (Homo sapiens, UniProt Q01892 1-262); details: protein: recombinant; tags: N-terminal GST; dsDNA, one strand shown
# Chain of SPIB (Q01892 whole entry): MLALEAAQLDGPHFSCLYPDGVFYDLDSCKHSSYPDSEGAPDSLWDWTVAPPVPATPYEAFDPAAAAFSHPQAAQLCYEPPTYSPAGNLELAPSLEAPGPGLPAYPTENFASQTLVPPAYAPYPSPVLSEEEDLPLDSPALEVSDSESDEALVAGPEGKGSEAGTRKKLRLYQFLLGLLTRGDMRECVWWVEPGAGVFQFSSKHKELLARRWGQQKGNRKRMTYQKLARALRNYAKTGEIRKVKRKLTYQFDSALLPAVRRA
# Procedure, shortened: as §1
# ELK3 = molecular target: T6, ELK3 (Homo sapiens, UniProt P41970 1-407); details: protein: recombinant; tags: N-terminal GST; dsDNA, one strand shown
# T6 sequence: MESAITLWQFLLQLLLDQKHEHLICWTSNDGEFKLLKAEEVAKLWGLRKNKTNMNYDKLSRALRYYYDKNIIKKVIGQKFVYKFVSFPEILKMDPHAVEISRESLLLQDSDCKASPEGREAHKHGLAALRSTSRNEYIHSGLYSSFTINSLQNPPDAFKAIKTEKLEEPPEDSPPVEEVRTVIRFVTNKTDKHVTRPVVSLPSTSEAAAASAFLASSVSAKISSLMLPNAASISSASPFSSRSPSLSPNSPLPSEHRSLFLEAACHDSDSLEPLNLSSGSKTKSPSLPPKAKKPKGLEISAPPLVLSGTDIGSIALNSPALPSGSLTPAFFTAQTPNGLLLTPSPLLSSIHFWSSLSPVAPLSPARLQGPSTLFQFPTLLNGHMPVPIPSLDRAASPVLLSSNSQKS
# Procedure, shortened: as §1
# FEV = molecular target: T7, FEV (Homo sapiens, UniProt Q99581 1-238); details: protein: recombinant; tags: N-terminal GST; dsDNA, one strand shown
# T7 sequence: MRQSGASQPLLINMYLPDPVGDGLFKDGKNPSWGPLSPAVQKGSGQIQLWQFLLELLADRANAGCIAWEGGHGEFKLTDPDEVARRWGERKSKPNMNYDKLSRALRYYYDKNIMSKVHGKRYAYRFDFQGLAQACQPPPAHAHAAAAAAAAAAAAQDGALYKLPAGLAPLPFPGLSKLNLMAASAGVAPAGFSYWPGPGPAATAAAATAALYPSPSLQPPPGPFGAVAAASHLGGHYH
# Procedure, shortened: as §1
# ETV5 = ETV5 (Homo sapiens, UniProt P41161 1-510); details: protein: recombinant; tags: N-terminal GST; dsDNA, one strand shown
# Chain of ETV5 (P41161 whole entry): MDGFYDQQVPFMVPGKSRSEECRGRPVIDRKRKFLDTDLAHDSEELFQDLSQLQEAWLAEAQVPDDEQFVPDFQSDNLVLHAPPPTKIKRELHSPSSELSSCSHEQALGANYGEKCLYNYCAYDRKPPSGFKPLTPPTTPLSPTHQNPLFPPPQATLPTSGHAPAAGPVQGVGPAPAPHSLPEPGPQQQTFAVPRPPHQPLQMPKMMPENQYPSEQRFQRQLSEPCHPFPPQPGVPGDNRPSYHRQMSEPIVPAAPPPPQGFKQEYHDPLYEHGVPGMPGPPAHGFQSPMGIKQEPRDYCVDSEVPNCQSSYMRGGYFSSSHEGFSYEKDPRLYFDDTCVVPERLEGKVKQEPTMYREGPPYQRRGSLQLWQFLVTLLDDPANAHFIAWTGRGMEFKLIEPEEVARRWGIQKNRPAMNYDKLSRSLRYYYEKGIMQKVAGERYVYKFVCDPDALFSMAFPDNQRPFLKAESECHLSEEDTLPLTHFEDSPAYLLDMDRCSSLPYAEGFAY
# Procedure, shortened: as §1
# HSF1 = HSF1 (Homo sapiens, UniProt Q00613 1-529); details: protein: recombinant; tags: N-terminal GST; chain copies: 3; dsDNA, one strand shown
# Chain of HSF1 (Q00613 whole entry): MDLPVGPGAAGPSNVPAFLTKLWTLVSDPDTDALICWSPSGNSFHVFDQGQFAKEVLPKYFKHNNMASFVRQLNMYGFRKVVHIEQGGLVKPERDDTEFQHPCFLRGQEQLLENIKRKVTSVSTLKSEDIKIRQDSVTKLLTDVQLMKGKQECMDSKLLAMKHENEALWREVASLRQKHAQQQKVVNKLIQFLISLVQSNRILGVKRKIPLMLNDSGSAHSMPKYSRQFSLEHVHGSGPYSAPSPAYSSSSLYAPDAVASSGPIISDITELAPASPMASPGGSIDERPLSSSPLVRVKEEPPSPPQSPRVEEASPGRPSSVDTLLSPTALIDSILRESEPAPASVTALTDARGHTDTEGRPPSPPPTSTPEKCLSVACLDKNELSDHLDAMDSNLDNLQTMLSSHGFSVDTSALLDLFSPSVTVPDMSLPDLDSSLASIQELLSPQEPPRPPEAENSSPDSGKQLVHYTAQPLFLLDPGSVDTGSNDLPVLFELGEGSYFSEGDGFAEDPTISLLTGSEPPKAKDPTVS
# Procedure, shortened: as §1
# SPIC = molecular target: T8, SPIC (Homo sapiens, UniProt Q8N5J4 1-248); details: protein: recombinant; tags: N-terminal GST; dsDNA, one strand shown
# T8 sequence: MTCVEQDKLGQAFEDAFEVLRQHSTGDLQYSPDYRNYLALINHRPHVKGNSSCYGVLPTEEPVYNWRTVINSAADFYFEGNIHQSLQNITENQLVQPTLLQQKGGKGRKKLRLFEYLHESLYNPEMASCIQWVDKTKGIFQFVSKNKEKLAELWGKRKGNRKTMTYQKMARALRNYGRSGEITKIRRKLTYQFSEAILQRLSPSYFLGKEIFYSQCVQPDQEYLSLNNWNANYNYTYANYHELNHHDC
# Procedure, shortened: as §1
# ELF4 = ELF4 (Homo sapiens, UniProt Q99607 1-663); details: protein: recombinant; tags: N-terminal GST; dsDNA, one strand shown
# Chain of ELF4 (Q99607 whole entry): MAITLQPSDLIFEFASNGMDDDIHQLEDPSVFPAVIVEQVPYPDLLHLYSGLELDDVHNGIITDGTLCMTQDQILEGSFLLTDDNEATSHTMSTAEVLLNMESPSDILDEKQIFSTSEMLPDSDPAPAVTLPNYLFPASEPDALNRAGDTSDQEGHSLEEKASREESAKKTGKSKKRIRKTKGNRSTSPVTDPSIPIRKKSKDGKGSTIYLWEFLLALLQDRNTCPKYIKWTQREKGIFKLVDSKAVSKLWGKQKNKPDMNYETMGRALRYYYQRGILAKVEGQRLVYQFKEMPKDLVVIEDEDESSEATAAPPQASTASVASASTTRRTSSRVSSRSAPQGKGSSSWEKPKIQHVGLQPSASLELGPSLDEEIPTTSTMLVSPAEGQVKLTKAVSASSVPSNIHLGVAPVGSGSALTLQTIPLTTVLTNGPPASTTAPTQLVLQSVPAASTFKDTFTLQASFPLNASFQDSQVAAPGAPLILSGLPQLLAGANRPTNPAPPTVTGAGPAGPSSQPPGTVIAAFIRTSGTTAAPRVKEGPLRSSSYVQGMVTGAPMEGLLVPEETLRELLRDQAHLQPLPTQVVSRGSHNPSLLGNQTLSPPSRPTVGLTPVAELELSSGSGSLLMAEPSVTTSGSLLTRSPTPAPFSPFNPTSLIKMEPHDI
# Procedure, shortened: as §1
# ELK4 = molecular target: T9, ELK4 (Homo sapiens, UniProt P28324-2 1-405); details: protein: recombinant; tags: N-terminal GST; dsDNA, one strand shown
# T9 sequence: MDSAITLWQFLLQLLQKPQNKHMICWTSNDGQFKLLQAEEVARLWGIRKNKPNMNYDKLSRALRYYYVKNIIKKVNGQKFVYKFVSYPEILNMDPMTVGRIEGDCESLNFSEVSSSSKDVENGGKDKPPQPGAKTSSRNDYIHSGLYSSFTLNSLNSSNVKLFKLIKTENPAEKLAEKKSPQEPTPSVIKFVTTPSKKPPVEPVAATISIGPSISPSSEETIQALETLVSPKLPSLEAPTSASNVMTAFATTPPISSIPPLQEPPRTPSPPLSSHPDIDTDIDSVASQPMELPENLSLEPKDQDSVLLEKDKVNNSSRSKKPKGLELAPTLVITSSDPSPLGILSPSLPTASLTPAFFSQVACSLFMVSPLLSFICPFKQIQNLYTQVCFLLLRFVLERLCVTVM
# Procedure, shortened: as §1
# ETV2 = molecular target: T10, ETV2 (Homo sapiens, UniProt O00321 1-342); details: protein: recombinant; tags: N-terminal GST; dsDNA, one strand shown
# T10 sequence: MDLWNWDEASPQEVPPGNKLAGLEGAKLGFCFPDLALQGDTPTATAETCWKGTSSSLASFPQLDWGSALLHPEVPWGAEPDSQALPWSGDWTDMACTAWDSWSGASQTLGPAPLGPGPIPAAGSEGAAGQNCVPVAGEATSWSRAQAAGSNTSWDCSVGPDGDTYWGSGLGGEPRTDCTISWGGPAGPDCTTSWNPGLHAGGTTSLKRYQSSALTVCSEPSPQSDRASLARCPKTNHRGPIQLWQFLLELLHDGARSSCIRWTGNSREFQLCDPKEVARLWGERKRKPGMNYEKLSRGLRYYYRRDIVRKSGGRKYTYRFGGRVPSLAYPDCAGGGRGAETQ
# Procedure, shortened: as §1
# ELF3 = molecular target: T11, ELF3 (Homo sapiens, UniProt P78545 1-371); details: protein: recombinant; tags: N-terminal GST; dsDNA, one strand shown
# T11 sequence: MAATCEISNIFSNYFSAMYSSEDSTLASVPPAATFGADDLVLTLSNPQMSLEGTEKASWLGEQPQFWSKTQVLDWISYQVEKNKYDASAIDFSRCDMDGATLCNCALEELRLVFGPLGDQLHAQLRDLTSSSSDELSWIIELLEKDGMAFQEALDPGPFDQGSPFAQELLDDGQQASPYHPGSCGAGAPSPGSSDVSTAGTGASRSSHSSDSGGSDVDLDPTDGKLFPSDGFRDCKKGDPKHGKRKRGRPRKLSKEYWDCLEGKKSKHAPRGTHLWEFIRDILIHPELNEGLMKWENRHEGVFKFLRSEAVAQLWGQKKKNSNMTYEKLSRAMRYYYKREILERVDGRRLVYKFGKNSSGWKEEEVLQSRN
# Procedure, shortened: as §1
# CRX = CRX (Homo sapiens, UniProt O43186 1-299); details: protein: recombinant; tags: N-terminal GST; dsDNA, one strand shown
# Chain of CRX (O43186 whole entry): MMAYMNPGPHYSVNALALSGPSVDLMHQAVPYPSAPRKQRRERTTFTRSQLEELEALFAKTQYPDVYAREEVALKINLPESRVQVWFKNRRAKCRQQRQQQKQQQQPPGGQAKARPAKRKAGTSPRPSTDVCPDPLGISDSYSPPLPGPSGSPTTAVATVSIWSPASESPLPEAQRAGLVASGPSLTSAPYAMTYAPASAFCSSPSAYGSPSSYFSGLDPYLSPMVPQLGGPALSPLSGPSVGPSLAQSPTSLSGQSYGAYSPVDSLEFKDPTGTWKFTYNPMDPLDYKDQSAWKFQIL
# Procedure, shortened: as §1
# ETV1 = ETV1 (Homo sapiens, UniProt P50549 1-477); details: protein: recombinant; tags: N-terminal GST; dsDNA, one strand shown
# Chain of ETV1 (P50549 whole entry): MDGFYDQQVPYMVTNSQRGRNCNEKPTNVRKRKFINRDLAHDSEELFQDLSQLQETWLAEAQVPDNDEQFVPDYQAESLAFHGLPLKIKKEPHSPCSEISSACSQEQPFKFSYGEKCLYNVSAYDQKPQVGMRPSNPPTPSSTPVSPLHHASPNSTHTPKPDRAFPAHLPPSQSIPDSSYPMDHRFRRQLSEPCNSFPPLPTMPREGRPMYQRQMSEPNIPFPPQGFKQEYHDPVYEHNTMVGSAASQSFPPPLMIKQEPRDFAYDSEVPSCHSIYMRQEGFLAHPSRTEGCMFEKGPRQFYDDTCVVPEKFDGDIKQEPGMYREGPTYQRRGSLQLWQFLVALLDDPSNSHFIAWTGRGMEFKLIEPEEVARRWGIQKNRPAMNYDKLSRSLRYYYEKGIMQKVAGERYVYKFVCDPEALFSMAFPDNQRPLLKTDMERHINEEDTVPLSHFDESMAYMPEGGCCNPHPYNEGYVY
# Procedure, shortened: as §1
sequence,measurement,setting,value
TAAATC,binding signal,FLI1,"1.15 fold enrichment (6-mer frequency, TF over GST control)"
same,binding signal,ELK1,"1.28 fold enrichment (6-mer frequency, TF over GST control)"
same,binding signal,GABPA,"1.24 fold enrichment (6-mer frequency, TF over GST control)"
same,binding signal,ERG,"1.2 fold enrichment (6-mer frequency, TF over GST control)"
same,binding signal,ELF1,"1.23 fold enrichment (6-mer frequency, TF over GST control)"
same,binding signal,EHF,"1.17 fold enrichment (6-mer frequency, TF over GST control)"
same,binding signal,SPI1,"1.21 fold enrichment (6-mer frequency, TF over GST control)"
same,binding signal,SPIB,"1.12 fold enrichment (6-mer frequency, TF over GST control)"
same,binding signal,ELK3,"1.35 fold enrichment (6-mer frequency, TF over GST control)"
same,binding signal,FEV,"1.21 fold enrichment (6-mer frequency, TF over GST control)"
same,binding signal,ETV5,"1.23 fold enrichment (6-mer frequency, TF over GST control)"
same,binding signal,HSF1,"1.9 fold enrichment (6-mer frequency, TF over GST control)"
same,binding signal,SPIC,"1.2 fold enrichment (6-mer frequency, TF over GST control)"
same,binding signal,ELF4,"1.3 fold enrichment (6-mer frequency, TF over GST control)"
same,binding signal,ELK4,"1.27 fold enrichment (6-mer frequency, TF over GST control)"
same,binding signal,ETV2,"1.12 fold enrichment (6-mer frequency, TF over GST control)"
same,binding signal,ELF3,"1.2 fold enrichment (6-mer frequency, TF over GST control)"
same,binding signal,CRX,"2.81 fold enrichment (6-mer frequency, TF over GST control)"
same,binding signal,ETV1,"1.26 fold enrichment (6-mer frequency, TF over GST control)"
